A selection: hits, their analogues and other compounds. The true share with any hit is near 22%.
CHX counter: Cycloheximide Counterscreen for Small Molecule Inhibitors of Shiga Toxin | cell reporter, cycloheximide protein synthesis inhibition counterscreen | max response, % | 12% of 300,000 active | AID 2314, 2010; in the data active means max response mostly above about 13%, no sharp cut-off; inactive means mostly below about 14%; further: read at 38.3 µM for the half of the compounds with a filed dose; 0% is about no effect
Pf growth 96h: Primary qHTS for delayed death inhibitors of the malarial parasite plastid, 96 hour incubation; 6.9% of 320,000 active; Potency, µM (doses to about 28.7 µM), without a hit: at the highest dose activity change, negative = inhibition, hits mostly inhibitors; P. falciparum luciferase reporter growth, 96 h; further: potency means the concentration at half of the fitted maximal effect; on the % scale 0 is the no-effect control and ±100 the full control effect
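Delayed-death screen, second-generation endpoint: infected erythrocytes, 2% hematocrit, 0.05% parasitemia final; 96 hours at 37 C, 5% CO2; luciferase detection reagent; luminescence decrease equals reduced growth.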
Pf growth 48h: Primary qHTS for delayed death inhibitors of the malarial parasite plastid, 48 hour incubation | P. falciparum luciferase growth in erythrocytes, 48 h | Potency, µM (highest dose often 28.7 µM), for inactives: at the highest dose activity change, negative = inhibition, most hits filed as inhibitors | 5.9% of 310,000 active; further: potency means the concentration at half of the fitted maximal effect; on the % scale 0 is the no-effect control and ±100 the full control effect
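First compound was added to culture medium, then infected red cells at 0.1% parasitemia and 2% hematocrit (final). After incubation at 37 C under 5% CO2, luciferase detection reagent was dispensed and light output recorded.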
LmPK inh: qHTS Assay for Inhibitors of Leishmania Mexicana Pyruvate Kinase (LmPK); purified LmPK, Kinase-Glo ATP luminescence, 1 h; Q27686; AID 1721, 2009; Potency, µM (top dose mostly 57.5 µM), without a hit: at the highest dose activity change, negative = inhibition, actives largely listed as inhibitors; 0.37% of 290,000 active; further: potency means the concentration at half of the fitted maximal effect; on the % scale 0 is the no-effect control and ±100 the full control effect
Target sequence (Q27686 whole entry, looked up): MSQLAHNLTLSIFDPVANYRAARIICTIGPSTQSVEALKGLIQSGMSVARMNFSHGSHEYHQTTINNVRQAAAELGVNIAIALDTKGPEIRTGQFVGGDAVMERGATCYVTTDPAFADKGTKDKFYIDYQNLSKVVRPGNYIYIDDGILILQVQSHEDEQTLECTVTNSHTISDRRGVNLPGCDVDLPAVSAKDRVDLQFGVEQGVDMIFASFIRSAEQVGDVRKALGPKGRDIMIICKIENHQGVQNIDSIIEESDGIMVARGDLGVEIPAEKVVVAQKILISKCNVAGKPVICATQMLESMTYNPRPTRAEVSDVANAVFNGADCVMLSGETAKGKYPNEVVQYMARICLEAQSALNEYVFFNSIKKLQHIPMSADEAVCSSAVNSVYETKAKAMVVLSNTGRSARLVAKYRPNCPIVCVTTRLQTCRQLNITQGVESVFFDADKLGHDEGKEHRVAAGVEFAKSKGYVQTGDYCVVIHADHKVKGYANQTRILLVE
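0.1 nM LmPK, 0.5 mM PEP, 0.1 mM ADP; 50 mM imidazole pH 7.2, 7 mM MgCl2, 50 mM KCl; 1 h RT. Kinase-Glo luminescence readout, normalized to no-enzyme (full inhibition) and uninhibited wells.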
Shiga toxin inh: A qHTS for Small Molecule Inhibitors of Shiga Toxin | Vero cells, Shiga toxin protein synthesis inhibition reporter | inhibition, % at 38.7 µM | 9.2% of 290,000 active | AID 2315, 2010; in the data active means inhibition mostly above about 28%, no sharp cut-off; inactive means mostly below about 43%; further: 0% is about no effect
* marks the source's active call; other numbers are inactive results; ? = inconclusive; / = no result given. Unless noted, the call rests on the fitted dose curve; in most records, active means well fitted inhibition curve with a large enough effect; inconclusive means small, poorly fitted or top-dose-only effect, or another doubt; inactive means no such curve, though single readings can be large or run the other way.

SMILES	CHX counter	Pf growth 96h	Pf growth 48h	LmPK inh	Shiga toxin inh
CCO[C@H]1OC(C(=O)N2CCCCCCC2)=C[C@@H](C2CCCCC2)[C@@H]1CCCO	0	9.3µM*	?	-1%	-11
COc1ccc(Cc2nnc(SCC(=O)c3ccc(OC)cc3)o2)cc1	-3	/	-11%	5%	-18
COc1ccc(C(=O)NCC(=O)OCC(=O)NC2CCCC2)cc1	1	14%	19%	0%	-8
O=C(c1ccc(N2CCN(C(=O)c3cccc(F)c3)CC2)cc1)c1cccc(F)c1	-2	?	13µM*	-6%	-18
CC(/C=C/c1ccco1)=N/NC(=O)OC(C)(C)C	23*	2%	36%	1%	52
CCOc1ccc(CCNC(=O)c2ccc(N3CCCC3=O)cc2)cc1OCC	-2	?	-14%	-1%	46
Cc1cc2ncn(C(=O)c3ccc(F)cc3)c2cc1C	-1	33%	24%	-4%	1
O=C(Cc1ccccc1)Nc1nc(=O)c2ccccc2s1	0	71%	52%	1%	-3
Cc1cc(C(=O)O)cc(S(=O)(=O)Nc2ccccc2C(=O)NC2CC2)c1C	/	69%	18%	/	/
O=c1c(-c2ccccc2)nc(-c2ccccc2)cn1O	21*	34%	32%	-6%	19
CCOC(=O)[C@@H]1[C@H]2COc3cc(OC)ccc3[C@@H]2N2C(=O)N(c3ccc(Cl)cc3)C(=O)[C@@]12C	16*	?	?	-1%	29*
c1ccc(CN=C2NN=C(c3cc4ccccc4o3)CS2)cc1	26*	?	?	-1%	44*
CN(C(=O)c1cc(-c2ccc3c(c2)OCO3)on1)c1ccccc1	34*	-14%	82%	-9%	95*
COc1ccc(/C=C2\SC(N3CCCCC3)=NC2=O)cc1	22*	20%	?	2%	21
Brc1ccc2nc(-c3c[nH]c4ccccc34)cn2c1	31*	-24%	344%	-14%	64*
COC(=O)Cn1ncc(N(C)Cc2ccccc2)c(Cl)c1=O	41*	132%	105%	1%	72*
CN(C)c1cccc(C(=O)NC2CCCc3ccccc32)c1 (stereo not drawn)	11	?	?	0%	26
COc1ccc(N(CC(=O)NC2CCCC2)C(=O)CCC(=O)Nc2nc(C)cs2)cc1OC	-6	?	?	4%	-9
Cc1onc(-c2c(Cl)cccc2Cl)c1C(=O)Nc1ccc(N2CCOCC2)cc1	-1	?	?	1%	-5
CCn1c(C)nc2c(C)[n+](CC(=O)c3ccc(Br)cc3)ccc21	25*	?	-98%	0%	61*
CC(C)C(=O)NC(c1cccc([N+](=O)[O-])c1)c1c(O)ccc2ccccc12 (stereo not drawn)	-1	2%	4.7µM*	-1%	-11
COc1ccc(C2CC3(CC(C)(C)NC(=S)N3)Oc3cc(O)cc(C)c32)cc1 (stereo not drawn)	-2	4.1µM*	?	7%	1
NC(=O)COC(=O)CN1C(=O)C2CCCCC2C1=O (stereo not drawn)	1	?	9%	0%	-8
CCCCN(C)C(=O)c1cc2c(Cl)nc3ccccc3c2s1	5	34%	-10%	5%	6
CCCCn1c(=O)[nH]c(=O)c2c1nc(Cn1ncc(Cl)c(Cl)c1=O)n2CCC	-3	?	?	-2%	-12
SMILES	CHX counter	Pf growth 96h	Pf growth 48h	LmPK inh	Shiga toxin inh
COc1ccc(NCc2n[nH]c(=O)c3ccccc23)cc1	15*	43%	/	-3%	19
COc1ccc(NC(=O)c2ccc(C(=O)c3ccccc3)o2)cc1	30*	36%	7.4µM*	7%	28
CCC(=O)Nc1cccc(NC(=O)c2ccccc2Br)c1	-4	-7%	33%	1%	-12
NNC(=O)COc1ccc(-c2nccc(-c3ccc(F)cc3)n2)cc1	1	12µM*	?	-1%	-4
Cc1ccc(-c2nnc(SCC(=O)NCC3CCCO3)n2C)cc1 (stereo not drawn)	-4	-22%	/	-4%	-8
Cc1ccc(C(=O)COC(=O)C2CC(=O)N(c3nc(-c4ccccc4)cs3)C2)cc1 (stereo not drawn)	-7	-15%	/	-3%	-18
O=C(Nc1nc2ccccc2s1)C1c2ccccc2Oc2ccccc21	-3	68%	11%	1%	-13
C=C1CC2COC(=O)C2(Cc2ccc3ccccc3c2)C1 (stereo not drawn)	-4	/	/	/	2
Cc1ccc(C(=O)NCC2CCCO2)cc1[N+](=O)[O-] (stereo not drawn)	-3	27%	-3%	-10%	-4

From PubChem
